Measured values as given in PubChem BioAssay (Tox21).
Results filed as inconclusive are left out. Activity calls are given as the source filed them. Unless noted, calls follow the shape of the dose curve; as a rule, active = well fitted curve in the direction sought with a large enough effect in the repeat runs; inconclusive = weak or mixed curves; inactive = no such curve, though single readings can be large; an effect the other way counts as inactive or inconclusive.

Tests used:
[1] = qHTS assay to identify small molecule antagonists of the estrogen related receptor (ERR) signaling pathway from Tox21 library - cell viability counter screen (AID 1224834); also: nearly all actives have a fitted effect of over 30% in size
Method in brief: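 ERR reporter cells, 2,000 per well, rested 6 h, then exposed to compound in DMSO for 17.5 hours at 37 C. Viability read as fluorescence after 30 min with CellTiter-Fluor.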

[2] = target: Luciferin 4-monooxygenase (Photinus pyralis) (UniProt P08659); test: qHTS assay to identify small molecule inhibitors of firefly luciferase (AID 1224835); also: series mostly up to about 120 µM; nearly all actives have a fitted effect of over 25% in size
Method in brief: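 Biochemical qHTS: compounds run as interplate titrations against purified firefly enzyme, with D-luciferin and ATP each at its KM concentration. Light output recorded by CCD imaging.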

[3] = qHTS assay to identify small molecule agonists of the constitutive androstane receptor (CAR) signaling pathway - cell viability counter screen (AID 1224836); also: series mostly up to about 92 µM; nearly all actives have a fitted effect of over 45% in size
Method in brief: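 Using CellTiter-Fluor, viability of HepG2 cells harbouring hCAR and CYP2B6-2.2kb was measured following 23 h incubation with a 15-concentration compound series plus PK11195 (0.75 uM final).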

[4] = qHTS assay to identify small molecule antagonists of the constitutive androstane receptor (CAR) signaling pathway - cell viability counter screen (AID 1224837); also: series mostly up to about 92 µM; nearly all actives have a fitted effect of over 45% in size
Method in brief: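 HepG2 cells stably carrying hCAR and CYP2B6-2.2kb reporter, stimulated with 50 nM CITCO and compounds at 15 concentrations for 23 h at 37 C. Viability measured by CellTiter-Fluor fluorescence.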

[5] = qHTS assay to identify small molecule antagonists of the estrogen related receptor signaling pathway with the pleiotropic PPARgamma coactivator (PGC) from Tox21 10K library - cell viability counter screen (AID 1224840; active = well fitted cell-killing curve with a large enough effect in the repeat runs, not every such curve was filed as active; also: nearly all actives have a fitted effect of over 40% in size)
Method in brief: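 PGC/ERR cells (2,000/well) plated 6 h, then compound-treated for 17.5 h at 37 C. Viability measured by CellTiter-Fluor fluorescence after 30 min at 37 C, multiplexed with the pathway assay.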

[6] = target: Thyrotropin receptor (Homo sapiens) (UniProt P16473); test: qHTS assay to identify small molecule agonists of the thyroid stimulating hormone receptor (TSHR) signaling pathway (AID 1224843; calls by dose curve; also: nearly all actives have a fitted effect of over 45% in size)
Method in brief: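 TSHR-HEK293 cells in agonist mode, 30 min room-temperature step, then cAMP measured by competitive HTRF (cAMP-d2 with anti-cAMP cryptate) after 1 h at room temperature. Tested at 15 concentrations in triplicate.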

Measured: Potency

Sequence of Luciferin 4-monooxygenase (Photinus pyralis) (P08659 whole entry, looked up): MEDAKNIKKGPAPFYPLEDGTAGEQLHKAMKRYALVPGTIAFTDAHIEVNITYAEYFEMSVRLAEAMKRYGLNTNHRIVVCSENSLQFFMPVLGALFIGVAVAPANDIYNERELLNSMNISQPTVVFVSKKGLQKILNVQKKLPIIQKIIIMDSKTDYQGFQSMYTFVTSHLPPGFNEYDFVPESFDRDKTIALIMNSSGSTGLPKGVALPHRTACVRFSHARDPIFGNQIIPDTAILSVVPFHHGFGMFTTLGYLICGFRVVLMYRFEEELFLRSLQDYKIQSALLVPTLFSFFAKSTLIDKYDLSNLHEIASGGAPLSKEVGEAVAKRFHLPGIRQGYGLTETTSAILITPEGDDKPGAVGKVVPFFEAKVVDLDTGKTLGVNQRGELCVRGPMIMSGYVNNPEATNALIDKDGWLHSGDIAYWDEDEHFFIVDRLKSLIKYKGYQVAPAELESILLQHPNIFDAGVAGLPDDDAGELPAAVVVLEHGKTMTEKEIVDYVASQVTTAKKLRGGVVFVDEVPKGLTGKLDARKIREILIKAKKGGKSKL
Sequence of Thyrotropin receptor (Homo sapiens) (P16473 whole entry, looked up): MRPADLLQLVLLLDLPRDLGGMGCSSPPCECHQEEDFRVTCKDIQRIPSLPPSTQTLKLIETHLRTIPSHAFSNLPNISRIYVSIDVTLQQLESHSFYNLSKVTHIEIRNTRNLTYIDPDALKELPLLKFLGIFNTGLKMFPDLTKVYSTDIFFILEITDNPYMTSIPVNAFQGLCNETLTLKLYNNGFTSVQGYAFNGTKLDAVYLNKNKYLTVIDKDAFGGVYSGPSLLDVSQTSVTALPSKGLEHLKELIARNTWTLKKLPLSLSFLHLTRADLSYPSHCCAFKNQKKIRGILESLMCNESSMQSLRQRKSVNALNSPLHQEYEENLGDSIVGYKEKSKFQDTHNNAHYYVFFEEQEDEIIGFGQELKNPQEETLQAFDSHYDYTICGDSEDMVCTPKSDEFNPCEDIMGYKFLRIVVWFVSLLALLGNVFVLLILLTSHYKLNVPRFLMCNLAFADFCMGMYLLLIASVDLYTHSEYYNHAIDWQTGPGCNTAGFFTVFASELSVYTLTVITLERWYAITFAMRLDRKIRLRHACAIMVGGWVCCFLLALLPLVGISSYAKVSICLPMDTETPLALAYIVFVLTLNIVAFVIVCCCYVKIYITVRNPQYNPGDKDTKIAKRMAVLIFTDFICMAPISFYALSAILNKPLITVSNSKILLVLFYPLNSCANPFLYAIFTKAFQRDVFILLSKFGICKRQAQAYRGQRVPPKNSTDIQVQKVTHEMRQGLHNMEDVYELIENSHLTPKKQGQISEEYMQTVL

CCCCCCCCCCCCCCCBr
inactive: all assays above

C=CC(C)(CCC=C(C)C)OC(=O)c1ccccc1 (configuration not stated)
not listed: [5]
inactive: all other assays above

CCCCCCCCCC=O
inactive: all assays above
